From PubChem BioAssay (Tox21) come the findings set out here.

A number with no mark means an inactive call. Inconclusive results are not listed. Activity calls are given as the source filed them. Unless noted, calls follow the shape of the dose curve; as a rule, active = well fitted curve in the direction sought with a large enough effect in the repeat runs; inconclusive = weak or mixed curves; inactive = no such curve, though single readings can be large; an effect the other way counts as inactive or inconclusive.

Assay [1] can be described thus: qHTS assay to identify small molecule antagonists of the estrogen related receptor (ERR) signaling pathway from Tox21 library - cell viability counter screen (AID 1224834). Also: nearly all actives have a fitted effect of over 30% in size. Also: potency is read from the fitted curve at half-maximal effect. Put shortly:
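CellTiter-Fluor fluorescence measured; ERR cells; 17.5 h compound incubation at 37 C; 30 min reagent step.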

Assay [2] concerns the target Luciferin 4-monooxygenase (Photinus pyralis) (UniProt P08659). As to the kind of experiment: qHTS assay to identify small molecule inhibitors of firefly luciferase (AID 1224835). Also: nearly all actives have a fitted effect of over 25% in size. The method in brief:
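Inhibition of purified Photinus luciferase is measured by luminescence. Substrate levels (D-luciferin, ATP) sit at their KM values. Each compound is tested in a concentration series.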

The nature of assay [3]: qHTS assay to identify small molecule agonists of the constitutive androstane receptor (CAR) signaling pathway - cell viability counter screen (AID 1224836). Also: nearly all actives have a fitted effect of over 45% in size. The method in brief:
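Double-stable HepG2 hepatoma cells (hCAR plus CYP2B6-2.2kb) are treated for 23 h at 37 C with test compounds in 15-point concentration series. PK11195 at 0.75 uM final is co-added. Cell viability is quantified by CellTiter-Fluor.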

Assay [4] has as its target Nuclear receptor subfamily 1 group I member 3 (Homo sapiens) (UniProt Q14994). In words: qHTS assay to identify small molecule antagonists of the constitutive androstane receptor (CAR) signaling pathway (AID 1224838).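 Also: HepG2 cells stably expressing hCAR with CYP2B6 luciferase reporter stimulated by CITCO; nearly all actives have a fitted effect of over 40% in size.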 The method in brief:
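Reporter luminescence was quantified after 24 h exposure of hCAR/CYP2B6-2.2kb double-stable HepG2 cells to compounds at 15 concentrations in the presence of 50 nM CITCO final.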

Assay [5] has the same target. In words: qHTS assay to identify small molecule agonists of the constitutive androstane receptor (CAR) signaling pathway (AID 1224839).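 Also: HepG2 cells stably carrying human CAR and a CYP2B6 luciferase reporter; nearly all actives have a fitted effect of over 15% in size.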 Put shortly: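 Readout: firefly luciferase luminescence via ONE-Glo. System: HepG2 double-stable for hCAR and CYP2B6-2.2kb. Conditions: 15-point compound titration, PK11195 at 0.75 uM final, 24 h incubation.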
A short description of assay [6]: qHTS assay to identify small molecule antagonists of the estrogen related receptor signaling pathway with the pleiotropic PPARgamma coactivator (PGC) from Tox21 10K library - cell viability counter screen (AID 1224840; active = well fitted cell-killing curve with a large enough effect in the repeat runs, not every such curve was filed as active; also: nearly all actives have a fitted effect of over 40% in size). Put shortly: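 Here the PGC/ERR cells serve as a cytotoxicity control: they are exposed to compounds for 17.5 hours at 37 C, and live-cell signal is quantified using CellTiter-Fluor fluorescence.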

Assay [7] in a line: qHTS assay to identify small molecule antagonists of the estrogen related receptor signaling pathway with the pleiotropic PPARgamma coactivator (PGC) from Tox21 10K library (AID 1224841; call rule not given here; also: actives are mostly falling curves and most rising ones were filed inactive; nearly all actives have a fitted effect of over 50% in size). Put shortly: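 Each well held 2,000 PGC/ERR cells, pre-incubated six hours (37 C, 5% CO2). Test substances in DMSO were added by pin tool and left for 18 h at 37 C before luciferase detection by One-Glo.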

Assay [8] in a line: qHTS assay to identify small molecule agonists of the estrogen related receptor signaling pathway with the pleiotropic PPARgamma coactivator (PGC) from Tox21 10K library (AID 1224842). Also: nearly all actives have a fitted effect of over 15% in size. Put shortly:
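Luminescence from One-Glo (30 min, room temperature) measured after PGC/ERR cells had 18 h at 37 C with pinned compound (23 nL in DMSO). Cells had been seeded at 2,000 per well and pre-incubated 6 h.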

The target of assay [9] is Thyrotropin receptor (Homo sapiens) (UniProt P16473). In words: qHTS assay to identify small molecule agonists of the thyroid stimulating hormone receptor (TSHR) signaling pathway (AID 1224843; calls by dose curve; also: nearly all actives have a fitted effect of over 45% in size; also: potency is read from the fitted curve at half-maximal effect). Put shortly:
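HEK293 cells stably bearing the thyrotropin receptor were plated at 800 cells/well and challenged with compound (30 min, RT). Accumulated cAMP was quantified via cAMP-d2 competing for cryptate-tagged antibody.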

Assay [10] is described as follows: qHTS assay to identify small molecule agonists of the hypoxia (HIF-1) signaling pathway - cell viability counter screen (AID 1224844; calls by dose curve; also: nearly all actives have a fitted effect of over 50% in size). The method in brief:
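Multiplexed with the HRE beta-lactamase assay, this viability read used CellTiter-Glo luminescence (30 min, RT) on HRE-bla ME-180 cells treated 17 hrs with compounds in 0.5% dialyzed FBS medium.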

Assay [11] in a line: qHTS assay to identify small molecule agonists of H2AX (AID 1224845; active = well fitted activation curve with a large enough effect in the signal ratio in the repeat runs, not every such curve was filed as active; the % refers to the signal ratio). The method in brief:
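Phospho-H2AX Ser139 measured by HTRF (ex 320 nm; em 665 and 620 nm) after 24 hr antibody incubation. Compounds, 15 concentrations, 0.76% DMSO, were applied to CHO-K1 cells for 3hr at 37C before lysis.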

Assay [12] in a line: qHTS assay to identify small molecule agonists of the hypoxia (HIF-1) signaling pathway (AID 1224846; active = well fitted activation curve with a large enough effect in the signal ratio in the repeat runs, not every such curve was filed as active; the % refers to the signal ratio). The method in brief:
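Hypoxia-pathway activation was scored as increased beta-lactamase from an HRE-controlled reporter in ME-180 cells; plated at 2,000 cells per well with 0.5% dialyzed FBS, they were exposed 17 hrs to compounds and then given CCF4-AM.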

The nature of assay [13]: qHTS assay to identify small molecule agonists of H2AX - cell viability counter screen (AID 1224847; calls by dose curve;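 also: wild-type CHO-K1 cells; top concentration of the series differs between compounds; nearly all actives have a fitted effect of over 30% in size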). Put shortly:
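For this counter screen, overnight-attached CHO-K1 cells received test compounds (15 concentrations, 0.76% DMSO final); 3 hr later at 37C, CellTiter-Glo reagent was added and luminescence recorded after 30 min at room temperature.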

Assay [14] is described as follows: qHTS assay to identify small molecule agonists of the estrogen related receptor (ERR) signaling pathway from Tox21 library (AID 1224849; calls by dose curve; also: nearly all actives have a fitted effect of over 15% in size). To be noted: ERR reporter cell line, ONE-Glo luciferase, 18 h; at 92.4 µM (top of the series) unless noted. Put shortly:
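Six hours post-seeding at 37 C/5% CO2, ERR cells receive DMSO-solubilised compounds; after 18 h at 37 C, ONE-Glo reagent is applied and luminescence recorded.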

The nature of assay [15]: qHTS RealTime-Glo MT Cell Viability Assay in HepG2 cells - 24 hour (AID 1224867). Also: nearly all actives have a fitted effect of over 50% in size. Put shortly:
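Tox21 10K library screened in qHTS format on HepG2 cells carrying RealTime-Glo reagents. Compounds were added after a 5 h preincubation, and the luminescent signal from continuous culture was measured repeatedly during 40 h treatment.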

Assay [16] in a line: qHTS RealTime-Glo MT Cell Viability Assay in HEK293 cells - 32 hour (AID 1224868). Also: nearly all actives have a fitted effect of over 50% in size. Also: potency is read from the fitted curve at half-maximal effect. The method in brief: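 Luminescence generated by NanoLuc from substrate produced by living HEK293 cells served as the viability signal. Each value reflects the reading at its stated time point during continuous 40 h compound exposure at 37 C.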
Assay [17] is described as follows: A CellTox Green Cytotoxicity Assay to monitor cytotoxicity in HEK293 cells - 0 hour (AID 1224869). Also: nearly all actives have a fitted effect of over 50% in size. Put shortly: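 Seeding of HEK293 cells together with cytotoxicity dye preceded a 5 h incubation at 37 C/5% CO2. Test compounds in DMSO were then added and fluorescence monitored across 40 h.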
Assay [18] can be described thus: qHTS assay to identify small molecule antagonists of the constitutive androstane receptor (CAR) signaling pathway - cell viability counter screen (AID 1224837). Also: nearly all actives have a fitted effect of over 45% in size. The method in brief:
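Using CellTiter-Fluor, viability is scored in HepG2 cells stably carrying hCAR and a 2.2kb CYP2B6 reporter after 23 hr compound exposure across 15 concentrations, with CITCO present at 50 nM.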

Assay [19] is described as follows: qHTS assay to identify small molecule antagonists of the estrogen related receptor (ERR) signaling pathway from Tox21 library (AID 1224848). Also: nearly all actives have a fitted effect of over 50% in size. The method in brief: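 Reading was by luminescence 30 min after ONE-Glo addition. Before that, ERR cells at 2,000 per well had rested 6 h at 37 C/5% CO2 and then received pin-tooled compounds in DMSO for 18 h at 37 C.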
% is scaled to controls: 0 for no effect and ±100 for the full control effect.

Thyrotropin receptor (Homo sapiens), sequence (P16473 whole entry, looked up): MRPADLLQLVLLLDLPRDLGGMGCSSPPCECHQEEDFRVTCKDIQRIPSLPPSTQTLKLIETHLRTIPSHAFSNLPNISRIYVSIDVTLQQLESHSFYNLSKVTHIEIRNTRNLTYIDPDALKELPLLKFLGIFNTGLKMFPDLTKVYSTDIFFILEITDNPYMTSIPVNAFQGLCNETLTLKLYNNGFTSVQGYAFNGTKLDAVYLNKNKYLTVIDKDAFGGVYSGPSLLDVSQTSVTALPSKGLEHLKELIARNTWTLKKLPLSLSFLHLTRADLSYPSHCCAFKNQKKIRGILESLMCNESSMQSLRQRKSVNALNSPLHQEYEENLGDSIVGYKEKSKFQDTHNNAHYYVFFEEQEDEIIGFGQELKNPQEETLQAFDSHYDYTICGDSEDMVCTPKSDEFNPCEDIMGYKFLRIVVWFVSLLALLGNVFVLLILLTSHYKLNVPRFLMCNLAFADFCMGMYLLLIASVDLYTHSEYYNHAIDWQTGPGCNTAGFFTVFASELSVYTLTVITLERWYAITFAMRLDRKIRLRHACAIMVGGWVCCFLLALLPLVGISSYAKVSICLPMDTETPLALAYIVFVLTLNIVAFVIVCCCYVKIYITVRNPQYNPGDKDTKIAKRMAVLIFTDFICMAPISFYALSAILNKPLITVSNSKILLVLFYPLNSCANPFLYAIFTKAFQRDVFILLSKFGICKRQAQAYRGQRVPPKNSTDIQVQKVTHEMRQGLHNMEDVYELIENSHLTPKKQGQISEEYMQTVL
Nuclear receptor subfamily 1 group I member 3 (Homo sapiens), sequence (Q14994 whole entry, looked up): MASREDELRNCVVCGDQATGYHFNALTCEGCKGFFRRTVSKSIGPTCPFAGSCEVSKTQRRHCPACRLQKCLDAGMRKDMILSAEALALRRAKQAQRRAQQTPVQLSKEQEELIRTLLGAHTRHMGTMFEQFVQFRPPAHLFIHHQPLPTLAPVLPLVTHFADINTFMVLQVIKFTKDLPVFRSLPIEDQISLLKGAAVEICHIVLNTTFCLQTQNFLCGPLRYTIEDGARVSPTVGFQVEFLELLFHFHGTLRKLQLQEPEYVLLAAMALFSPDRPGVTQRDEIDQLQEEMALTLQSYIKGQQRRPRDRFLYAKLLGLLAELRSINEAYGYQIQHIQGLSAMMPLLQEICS
Luciferin 4-monooxygenase (Photinus pyralis), sequence (P08659 whole entry, looked up): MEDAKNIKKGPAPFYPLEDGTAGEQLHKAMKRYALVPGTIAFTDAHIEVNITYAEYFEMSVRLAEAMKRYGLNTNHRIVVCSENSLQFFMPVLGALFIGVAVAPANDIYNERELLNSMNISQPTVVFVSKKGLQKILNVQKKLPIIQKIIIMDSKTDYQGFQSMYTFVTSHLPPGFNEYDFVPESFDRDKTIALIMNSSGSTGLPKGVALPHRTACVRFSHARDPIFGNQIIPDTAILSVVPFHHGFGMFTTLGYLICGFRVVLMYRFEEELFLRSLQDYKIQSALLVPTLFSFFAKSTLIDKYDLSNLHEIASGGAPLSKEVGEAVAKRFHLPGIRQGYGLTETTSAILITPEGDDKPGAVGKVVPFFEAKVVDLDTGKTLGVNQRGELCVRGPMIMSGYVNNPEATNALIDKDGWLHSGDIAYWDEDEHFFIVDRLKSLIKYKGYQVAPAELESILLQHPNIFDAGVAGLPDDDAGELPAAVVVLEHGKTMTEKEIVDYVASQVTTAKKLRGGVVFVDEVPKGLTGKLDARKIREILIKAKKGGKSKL

As for `O=C(O)Cc1ccc(CCNS(=O)(=O)c2ccc(Cl)cc2)cc1`, the Potency result in [1], in [2], in assay [3], in assay [4], in [5] and in assay [6] was “inactive” each time. The Potency result in assay [7], in [9], in [10], in assay [13], in assay [15] and in assay [16] was “inactive” each time. For the same compound, in [17], the Potency entry is “inactive”. Also, the result in assay [8], in assay [11] and in [12] was inactive. In addition, the activity change, positive = activation in assay [14] was 0.244% [at 42.5 µM].

On to `CN1CCC(=C2c3ccccc3CC(=O)c3sccc32)CC1`, for which the Potency result in assay [1], in assay [2], in assay [3], in [4], in assay [5] and in assay [6] was “inactive” throughout. Further, the Potency entry in assay [9], in assay [10], in assay [13], in assay [15], in [16] and in assay [17] was “inactive” throughout. In addition, the outcome in assay [11] was inactive.

`COC(=O)c1cc(C(=O)OC)cc(S(=O)(=O)O)c1`: the Potency result in [1], in [3], in [18], in assay [4], in assay [5] and in assay [6] was “inactive” each time. Also, the Potency result in assay [7], in [9], in [10], in assay [13], in [19] and in assay [15] was “inactive” in each case. The Potency entry in assay [17] is “inactive”. Moreover, the outcome in [8], in assay [11] and in assay [12] was inactive. In addition, the activity change, positive = activation in assay [14] was 0.501%.

For the compound `COc1ccc(CCN(C)CCCC(C#N)(c2cc(OC)c(OC)c(OC)c2)C(C)C)cc1OC` (stereo unspecified), the Potency in assay [1] is 29.8 µM (active); in [9] it was 2.11 µM (active); in [16], 21.3 µM (active). Also, the Potency entry in assay [2], in [4], in assay [5], in assay [6], in assay [10] and in assay [13] was “inactive” each time. Further, the Potency result in assay [15] and in [17] was “inactive” throughout. Moreover, in assay [11], the compound was classed as inactive.

Consider `CCN1CCC[C@H]1CNC(=O)c1cc(S(N)(=O)=O)ccc1OC`, for which the Potency entry in [1], in assay [2], in [3], in assay [4], in [5] and in assay [6] was “inactive” in each case. Moreover, the Potency entry in assay [9], in assay [10], in assay [13], in [15], in [16] and in assay [17] was “inactive” each time. The outcome in [11] was inactive.

`CC(C)CNCC(C)C`: the Potency result in assay [1], in assay [3], in assay [18], in assay [4], in assay [5] and in [6] was “inactive” in each case. Moreover, the Potency entry in assay [7], in assay [9], in [10], in assay [13], in assay [19] and in [15] was “inactive” throughout. Also, the Potency entry in [16] and in assay [17] was “inactive” throughout. Moreover, the call in assay [8], in assay [11] and in assay [12] was inactive. Also, the activity change, positive = activation in assay [14] was 1.17%.

On to `Cc1[nH]c(=O)c(C#N)cc1-c1ccc2nccn2c1`, for which the Potency result in assay [1], in assay [2], in assay [3], in assay [4], in assay [5] and in [6] was “inactive” each time. Further, the Potency result in assay [9], in [10], in [13], in assay [15], in assay [16] and in assay [17] was “inactive” in each case. The compound was classed as inactive in [11] and in assay [12].

As to `CCCCOCCOCCOCCCC`, the Potency entry in [1], in assay [2], in assay [3], in assay [4], in [5] and in assay [6] was “inactive” throughout. For the same compound, the Potency result in assay [7], in assay [9], in assay [10], in assay [13], in assay [19] and in [15] was “inactive” throughout. Further, the Potency entry in assay [16] and in assay [17] was “inactive” each time. Besides, the compound was classed as inactive in assay [11] and in assay [12]. In [14], the activity change, positive = activation was 0.577%.
